Compound activity from PubChem.
Only some compounds are listed: those with a hit (about 2.2% of all), similar ones and a draw of the others.
FMDV inh: blocks foot and mouth disease virus. FMDV antiviral cell-based qHTS. AID 1159524. Potency, µM (series often up to 57.9 µM), inactives show top-dose activity change, negative = inhibition, hits mostly inhibitors. 1.2% of 410,000 active; calls by dose curve; tested in HEK293T cells; note: read-out not given here; nearly all actives have a fitted effect of over 45% in size
Giardia FBPA inh-1: blocks Giardia fructose-bisphosphate aldolase activity | A8B2U2 | purified Giardia FBPA | Potency, µM (top dose mostly 59.6 µM), inactives show top-dose activity, negative = inhibition, hits mostly inhibitors | 0.71% of 290,000 active | AID 2451; note: nearly all actives have a fitted effect of over 55% in size
Target sequence (A8B2U2 whole entry, looked up): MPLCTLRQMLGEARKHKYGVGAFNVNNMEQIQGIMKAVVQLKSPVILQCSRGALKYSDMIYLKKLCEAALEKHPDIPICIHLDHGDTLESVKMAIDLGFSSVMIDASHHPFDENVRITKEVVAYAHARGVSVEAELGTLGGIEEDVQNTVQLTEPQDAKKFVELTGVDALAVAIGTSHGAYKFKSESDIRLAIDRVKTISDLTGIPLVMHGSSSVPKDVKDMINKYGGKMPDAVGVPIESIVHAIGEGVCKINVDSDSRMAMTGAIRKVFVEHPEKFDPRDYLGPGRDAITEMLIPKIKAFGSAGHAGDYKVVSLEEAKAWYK
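Giardia FBPA (40 nM reagent) was preincubated 10 min at RT with compound (up to 57.5 uM final), then substrate plus GAPDH/TPI/NAD/arsenate coupling system with diaphorase/resazurin was added; resorufin fluorescence (525/598 nm) was read after 20 min.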
Vaccinia mCherry: vaccinia inhibition (mCherry reporter) | Vaccinia virus mCherry reporter infection, fluorescence | 0.63% of 310,000 active | Potency, µM (doses to about 36.5 µM), for the others: at the highest dose activity change, negative = inhibition, usual class: inhibitors; calls by dose curve; tested in A549 cells; note: nearly all actives have a fitted effect of over 35% in size
Vaccinia Venus: vaccinia inhibition (Venus reporter); 0.46% of 330,000 active; Potency, µM (series often up to 36.5 µM), inactives show top-dose activity change, negative = inhibition, usual class: inhibitors; AID 720580; Vaccinia virus Venus reporter expression, fluorescence; calls by dose curve; tested in A549 cells; note: nearly all actives have a fitted effect of over 30% in size
Giardia growth: Giardia lamblia growth inhibition; Giardia lamblia trophozoite growth inhibition; Potency, µM (highest dose often 57.5 µM), for the others: at the top dose activity change, negative = inhibition, usual class: inhibitors; shares compounds with Giardia FBPA inh-1; 5% of 1,500 active;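 note: trophozoites exposed to compound for 48 h at 37 °C; nearly all actives have a fitted effect of over 70% in size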
Mammal cell tox: mammalian cytotoxicity of Giardia aldolase inhibitor hits; Potency, µM (doses to about 57.5 µM), for inactives: at the highest dose viability change, negative = toxicity, actives largely listed as inhibitors; mammalian cell viability counter-screen, qHTS; 4% of 1,500 active; shares compounds with Giardia FBPA inh-1;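 note: Chinese hamster ovary cells used as mammalian cytotoxicity surrogate; viability measured as cellular ATP by luminescence; compound exposure lasted 48 h before reading; nearly all actives have a fitted effect of over 60% in size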
Giardia FBPA inh-2: confirmation of Giardia fructose-bisphosphate aldolase inhibitors; shares compounds with Giardia FBPA inh-1; purified Giardia aldolase enzyme activity, qHTS; Potency, µM (top dose mostly 57.5 µM), for inactives: top-dose activity change, negative = inhibition, actives largely listed as inhibitors; 5% of 1,500 active; AID 2787; note: nearly all actives have a fitted effect of over 45% in size
Rabbit FBPA inh: selectivity test for Giardia aldolase inhibitors: rabbit aldolase; AID 2794; shares compounds with Giardia FBPA inh-1; 4% of 1,500 active; Rabbit muscle FBPA enzyme inhibition, selectivity counter-screen; Potency, µM (titrated, usually from 57.5 µM), without a hit: at the top dose activity, negative = inhibition, actives largely listed as inhibitors; note: nearly all actives have a fitted effect of over 60% in size
Target sequence (P00883 whole entry, looked up): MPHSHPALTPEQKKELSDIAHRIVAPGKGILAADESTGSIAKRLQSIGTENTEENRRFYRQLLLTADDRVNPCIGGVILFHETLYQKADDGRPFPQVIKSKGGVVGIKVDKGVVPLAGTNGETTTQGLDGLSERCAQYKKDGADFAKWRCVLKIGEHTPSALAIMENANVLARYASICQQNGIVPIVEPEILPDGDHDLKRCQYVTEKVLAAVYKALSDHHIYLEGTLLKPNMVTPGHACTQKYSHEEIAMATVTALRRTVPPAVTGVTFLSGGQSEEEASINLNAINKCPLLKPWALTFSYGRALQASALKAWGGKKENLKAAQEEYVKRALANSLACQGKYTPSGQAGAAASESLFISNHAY
GAPDH counter: GAPDH inhibition flagged for Giardia aldolase hits | shares compounds with Giardia FBPA inh-1 | GAPDH coupling enzyme counterscreen, biochemical, qHTS | Potency, µM (titrated, usually from 57.5 µM), for the others: at the highest dose activity change, negative = inhibition, actives largely listed as inhibitors | 6% of 1,500 active | AID 2795; note: nearly all actives have a fitted effect of over 55% in size
* hit, by the source's call; i = inactive; ? = inconclusive; nt = no result shown; [ ] = remark or other dose. Unless noted, calls come from the whole dose curve; as a rule, active = well fitted curve in the direction sought with a large enough effect; inconclusive = small, poorly fitted or top-dose-only effect, or another doubt; inactive = no such curve, though single readings can be large; an effect the other way counts as inactive or inconclusive. % is set by controls: 0 for no effect and ±100 for the full control effect; potency is the fitted concentration of half-maximal effect.

SMILES	FMDV inh	Giardia FBPA inh-1	Vaccinia mCherry	Vaccinia Venus	Giardia growth	Mammal cell tox	Giardia FBPA inh-2	Rabbit FBPA inh	GAPDH counter
Cc1noc(C)c1-c1ccc2ncnc(NCc3ccco3)c2c1	nt	1%	nt	nt	nt	nt	nt	nt	nt
Nc1nc(=S)c2[nH]cnc2[nH]1	-10%	3.2µM*	?	?	2%[38.3 µM]	7.1µM*	-12%	-12%	-5%
CC(C)(C)c1ccc(/C=N/Nc2nncn2N)cc1	34%	16µM*	?	?	-8%[10.4 µM]	-3%	14µM*	?	?
CC(=O)Nc1ccc(/C=C/c2ccnc3ccccc23)cc1	nt	nt	-27%	-19%	nt	nt	nt	nt	nt
NC1=C(O)C(=O)C(c2ccccc2)O1 (configuration not stated)	-18%	16µM*	nt	nt	6%[10.4 µM]	5%	-24%	-13%	-22%
O=C1c2ccccc2CCC1CNCCc1ccc(O)cc1 (configuration not stated)	-7%	nt	i	-12%	nt	nt	nt	nt	nt
CCC1CN(CCNC(=O)C2CCCCN2C)Cc2cc(OC)ccc2O1 (configuration not stated)	-4%	nt	-13%	6%	nt	nt	nt	nt	nt
COc1ccc(CNC2CCSc3ccccc32)cc1OC (configuration not stated)	?	28µM*	-3%	-18%	8%[10.4 µM]	25%	1%	4%	3%
Cc1ccc2[nH]c3nc(N/N=C/c4cccc(O)c4)nnc3c2c1	-6%	2%	-12%	-3%	nt	nt	nt	nt	nt
O=C1CCCC/C1=C/Nc1cccc(C(F)(F)F)c1	37%	-21%	nt	nt	nt	nt	nt	nt	nt
CC(C)n1c(=S)[nH]c2c1c(=O)[nH]c(=O)n2C	-5%	16µM*	1%	1%	-7%[10.4 µM]	-6%	-3%	-18%	6%
Cc1nnc(SCC2=C(C(=O)O)N3C(=O)C(NC(=O)c4cc(F)c(F)cc4Cl)C3SC2)s1 (configuration not stated)	-13%	20µM*	nt	nt	?	-3%	2%	11%	9%
CCNC(=S)NS(=O)(=O)c1ccc(CC)cc1	21%	6.3µM*	nt	nt	3%[10.4 µM]	5%	9%	4%	20%
CCc1nnc(N/N=C/c2c(F)cccc2Cl)n1N	7%	20µM*	nt	nt	-26%	1%	-27%	-15%	-13%
CCOc1ccc(N=Nc2ccc(O)c3ncccc23)cc1	14%	-8%	?	-15%	17%[38.3 µM]	-25%	?	-8%	-22%
CCCCNC(=O)[C@@H]1CC=C[C@@H]2CCN(C3CCCCC3)C(=O)[C@@H]21	nt	nt	i	-2%	nt	nt	nt	nt	nt
Cc1ccc(O)c(N=Cc2cccs2)c1	17%	20µM*	-1%	9%	3%	13%	35µM*	40µM*	50µM*
C=C1C(=O)OC2C1CC/C(C)=C/CCC1(C)OC21 (configuration not stated)	?	3%	?	?	nt	nt	nt	nt	nt
Cn1ncnc2c(=O)n(C)c(=O)nc1-2	1.6µM*	0.5µM*	nt	nt	13µM*	8.9µM*	3.2µM*	4.5µM*	2.5µM*
CCOC(=O)c1ccc(NC(=O)c2c(NCc3cccs3)sc3c2CCCCC3)cc1	6%	nt	-5%	7%	nt	nt	nt	nt	nt
COC(=O)C1CCN(Cc2ccc3c(c2)CN(C(=O)c2ccc4nc(C)c(C)nc4c2)CCO3)CC1	-1%	nt	-12%	-2%	nt	nt	nt	nt	nt
O=C(CCn1c(=O)oc2ccccc21)NCCN1CCc2ccccc2C1	5%	16µM*	nt	nt	0%[10.4 µM]	23%	1%	1%	5%
CCCCC(=O)NC(=S)Nc1nnn(CCC)n1	14%	1.8µM*	?	?	-6%[38.3 µM]	40µM*	-15%	8%	?
NC(=O)CN(C/C=C/c1ccccc1)C/C=C/c1ccccc1	-10%	28µM*	nt	nt	-11%	3%	-1%	2%	6%
Cc1ccc2cc(CN(C(=O)c3ccc4c(c3)OCO4)C3CC3)c(N(C)C)nc2c1	2%	nt	-8%	13%	nt	nt	nt	nt	nt
SMILES	FMDV inh	Giardia FBPA inh-1	Vaccinia mCherry	Vaccinia Venus	Giardia growth	Mammal cell tox	Giardia FBPA inh-2	Rabbit FBPA inh	GAPDH counter
COc1ccc(Br)cc1/C=C/C(=O)Nc1ccc2ccccc2c1	-7%	1%	-28%	-23%	nt	nt	nt	nt	nt
Cc1ccc(O)c(/C=N/NC(=O)c2[nH]ncc2Br)c1	41%	?	-13%	-14%	nt	nt	nt	nt	nt
CN1C(=O)C2(NC(=O)c3ccccc3N2C)c2ccccc21 (configuration not stated)	-11%	0%	nt	nt	nt	nt	nt	nt	nt
N#Cc1cccc(N=c2ssnc2Cl)c1	?	20µM*	-12%	5%	?	2%	-11%	?	13%
COc1ccc(-c2nnc(SCC(=O)NCCc3ccc(OC)c(OC)c3)nc2-c2ccc(OC)cc2)cc1	-16%	nt	i	-5%	nt	nt	nt	nt	nt
COc1ccc(NC(=O)C(OC)c2ccccc2)cc1Cl (configuration not stated)	8%	0%	-8%	-7%	nt	nt	nt	nt	nt
COc1cc2nc(N3CCOCC3)nc(NC(C)C)c2cc1OC	nt	nt	-23%	-21%	nt	nt	nt	nt	nt
CN(C)c1nc2cc3c(cc2cc1CN(CC1CCCO1)C(=O)/C=C/c1cccs1)OCO3 (configuration not stated)	-18%	nt	-8%	-6%	nt	nt	nt	nt	nt
O=C1NC(=O)N(c2ccccc2)C(=O)/C1=C\c1ccc([N+](=O)[O-])o1	nt	20µM*	nt	nt	-22%	7%	-26%	-25%	-19%
COC(=O)c1sc2nc(C)cc(C)c2c1N	35%	-14%	-15%	3%	nt	nt	nt	nt	nt
CN1C(=O)NC(=O)/C(=C/c2ccc([N+](=O)[O-])s2)C1=O	?	?	i	20%	nt	nt	nt	nt	nt
S=c1nc[nH]c2c1ncn2C1CCCC1	-1%	4µM*	i	-9%	8%[38.3 µM]	-3%	-3%	-11%	-5%
O=C(Nc1cccc(S(=O)(=O)Nc2ccc(Cl)cc2)c1)c1ccc(Cl)nc1	-25%	-5%	nt	nt	nt	nt	nt	nt	nt
Cc1cc(C=C2C(=O)N(C)C(=S)N(C)C2=O)c(C)n1-c1cccnc1	?	3.2µM*	-6%	18%	-29%	7%	-12%	-7%	-29%
CCC1(C2CCN(C(=O)c3ccc(C)c(C)c3)CC2)NC(=O)N(CCc2scnc2C)C1=O (configuration not stated)	12%	nt	i	-7%	nt	nt	nt	nt	nt
O=[N+]([O-])c1ccc(O)c(/C=N/NC2=NS(=O)(=O)c3ccccc32)c1	-6%	8.9µM*	i	-12%	-6%[38.3 µM]	-14%	?	1%	-16%
CN(Cc1ccccc1)C(=S)NC(=O)c1cccs1	1%	13µM*	-22%	-18%	?	-20%	2%	8%	13%
Cc1ccc(OCC(=O)Nc2ccc(O)c(-c3nc4cc(C)c(C)cc4o3)c2)cc1	nt	nt	17%	-12%	nt	nt	nt	nt	nt
CCOC(=O)C(C(=O)OCC)c1cc(Br)c2noc3c2c1C(=O)c1ccccc1-3	25µM*	0.35µM*	3%[1.46 µM]	118%	-18%	?	?	?	?
COc1ccc(CCNc2cc(N3CCN(C(=O)c4ccc(C)cc4)CC3)ccc2[N+](=O)[O-])cc1OC	nt	-12%	nt	nt	nt	nt	nt	nt	nt
CC(C)C(=O)SCCCCCCC(=O)Nc1nc(-c2ccccc2)cs1	nt	4%	nt	nt	nt	nt	nt	nt	nt
CCc1nnc(-n2nc(C)cc2-c2ccccc2)n1N	-20%	?	nt	?	nt	nt	nt	nt	nt
